The values that follow come from PubChem BioAssay (NCATS).

Each structure is given as a SMILES string. Inconclusive results are not listed. Values without a mark were called inactive. The source made the active and inactive calls. Calls follow the shape of the dose curve; as a rule, active = well fitted curve in the direction sought with a large enough effect; inconclusive = small, poorly fitted or top-dose-only effect, or another doubt; inactive = no such curve, though single readings can be large; an effect the other way counts as inactive or inconclusive.

Assay [1] can be described thus: NS1 protein of Zika virus - qHTS assay to identify small molecule inhibitors in human HEK 293 cells (AID 1347053). Also: nearly all actives have a fitted effect of over 55% in size. Also: potency is read from the fitted curve at half-maximal effect. In a few lines: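 In this cell-based screen, HEK 293 cultures received compound for one hour before Zika MR766 at MOI = 0.5. NS1 was quantified 24 hours later by TR-FRET, normalized to virus-free wells and infected wells.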
Background: In qHTS, concentration-response curves come from the screen itself.

The nature of assay [2]: qHTS of pediatric cancer cell lines to identify multiple opportunities for drug repurposing: Primary screen for TC32 cells (AID 1347089). Also: nearly all actives have a fitted effect of over 60% in size. Also: potency is read from the fitted curve at half-maximal effect. In a few lines:
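TC32 cells, 500-1,000/well in growth medium, compound-treated 48 h at 37 °C; viability from CellTiter-Glo luminescence. Primary screen: MIPE 11-point (0.78 nM–46 µM final), NPC 8-point (0.59 nM–46 µM final); confirmatory at 11-point dilutions.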

Assay [3] can be described thus: qHTS of pediatric cancer cell lines to identify multiple opportunities for drug repurposing: Primary screen for DAOY cells (AID 1347090). Also: nearly all actives have a fitted effect of over 55% in size. Also: potency is read from the fitted curve at half-maximal effect. Summed up: (§1)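 Viability measured as metabolically active cells via CellTiter-Glo luminescence following 48 hours of compound exposure, 11-point dilutions in confirmatory testing. 500-1,000 cells/well plated 5 hours before dosing; controls were DMSO and 2.3 µM bortezomib.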

Assay [4] in a line: qHTS of pediatric cancer cell lines to identify multiple opportunities for drug repurposing: Primary screen for SJ-GBM2 cells (AID 1347091). Also: potency is read from the fitted curve at half-maximal effect. Summed up:
as §1

Assay [5] is described as follows: qHTS of pediatric cancer cell lines to identify multiple opportunities for drug repurposing: Primary screen for A673 cells (AID 1347092). Also: nearly all actives have a fitted effect of over 45% in size. Also: potency is read from the fitted curve at half-maximal effect. In a few lines:
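A673 cells (500-1,000 cells/well) were treated 48 hours at 37 degrees C with compounds at 11-point (0.78 nM to 46 µM) or 8-point (0.59 nM to 46 µM) dilutions. Viability read by CellTiter-Glo luminescence; concentration-response curves fitted.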

The nature of assay [6]: qHTS of pediatric cancer cell lines to identify multiple opportunities for drug repurposing: Primary screen for SK-N-MC cells (AID 1347093). Also: potency is read from the fitted curve at half-maximal effect. In a few lines: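 Metabolically active cells were quantified by ATP-dependent luminescence (CellTiter-Glo, 15 min at room temperature) following 48 h treatment. Cells had been plated at 500-1,000 per well and settled for 5 h beforehand.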

Assay [7] can be described thus: qHTS of pediatric cancer cell lines to identify multiple opportunities for drug repurposing: Primary screen for BT-37 cells (AID 1347094). Also: potency is read from the fitted curve at half-maximal effect. In a few lines: (§2)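 Cells seeded at 500-1,000 cells/well in growth media, rested 5 hours at 37 degrees C, 5% CO2, then dosed; MIPE compounds at 11-point (from 0.78 nM) and NPC at 8-point (from 0.59 nM) final concentrations. Viability by CellTiter-Glo luminescence after 48 hours.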

Assay [8] is described as follows: qHTS of pediatric cancer cell lines to identify multiple opportunities for drug repurposing: Primary screen for NB-EBc1 cells (AID 1347095). Also: potency is read from the fitted curve at half-maximal effect. Summed up: as §2
Assay [9] can be described thus: qHTS of pediatric cancer cell lines to identify multiple opportunities for drug repurposing: Primary screen for U-2 OS cells (AID 1347096). Also: nearly all actives have a fitted effect of over 50% in size. In a few lines: (§3)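 Viability after 48 h compound treatment at 37C, 500-1,000 cells/well, read as ATP luminescence with CellTiter-Glo. Primary screens used 11-point (MIPE, 0.78 nM-46 µM) or 8-point (NPC, 0.59 nM-46 µM) final concentrations; follow-up screens used 11-point dilutions.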

Assay [10] is described as follows: qHTS of pediatric cancer cell lines to identify multiple opportunities for drug repurposing: Primary screen for Saos-2 cells (AID 1347097). Also: nearly all actives have a fitted effect of over 40% in size. In a few lines: as §2
Assay [11] is described as follows: qHTS of pediatric cancer cell lines to identify multiple opportunities for drug repurposing: Primary screen for SK-N-SH cells (AID 1347098).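 Also: DMSO served as neutral control and bortezomib at 2.3 µM as positive control; nearly all actives have a fitted effect of over 65% in size.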 In a few lines: (§4)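 Cells (500-1,000/well) rested 5 h, then received compounds for 48 h; metabolically active cells were measured by CellTiter-Glo luminescence. Final concentrations spanned up to 46 µM (MIPE, 11-point) or 0.59 nM-46 µM (NPC, 8-point) in primary screens, 11-point in follow-ups.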

The nature of assay [12]: qHTS of pediatric cancer cell lines to identify multiple opportunities for drug repurposing: Primary screen for NB1643 cells (AID 1347099). Also: nearly all actives have a fitted effect of over 50% in size. In a few lines:
as §2

Assay [13] can be described thus: qHTS of pediatric cancer cell lines to identify multiple opportunities for drug repurposing: Primary screen for LAN-5 cells (AID 1347100). Also: potency is read from the fitted curve at half-maximal effect. In a few lines:
as §3

A short description of assay [14]: qHTS of pediatric cancer cell lines to identify multiple opportunities for drug repurposing: Primary screen for BT-12 cells (AID 1347101). Also: nearly all actives have a fitted effect of over 25% in size. Summed up:
as §4

A short description of assay [15]: qHTS of pediatric cancer cell lines to identify multiple opportunities for drug repurposing: Primary screen for Rh18 cells (AID 1347102). Also: nearly all actives have a fitted effect of over 65% in size. In a few lines:
as §3

A short description of assay [16]: qHTS of pediatric cancer cell lines to identify multiple opportunities for drug repurposing: Primary screen for OHS-50 cells (AID 1347103). Also: nearly all actives have a fitted effect of over 40% in size. Also: potency is read from the fitted curve at half-maximal effect. Summed up:
as §4

Assay [17] can be described thus: qHTS of pediatric cancer cell lines to identify multiple opportunities for drug repurposing: Primary screen for RD cells (AID 1347104). Also: nearly all actives have a fitted effect of over 55% in size. Summed up:
as §2

With `CCN1CCN(c2cc3c(cc2F)c(=O)c(C(=O)O)cn3C2CC2)CC1`, the Potency result in [1], in assay [2], in [3], in [4], in [5] and in assay [6] was “inactive” throughout. The Potency entry in [7], in assay [8], in assay [9], in [10], in assay [11] and in assay [12] was “inactive” throughout. For the same molecule, the Potency result in assay [13], in [14], in [15], in assay [16] and in assay [17] was “inactive” in each case.

For the molecule `Oc1cc(O)c2c(c1)O[C@H](c1ccc(O)c(O)c1)[C@H](O)C2`, the Potency result in assay [1], in assay [2], in assay [3], in [4], in assay [5] and in assay [6] was “inactive” in each case. Moreover, the Potency entry in [7], in assay [8], in assay [9], in [10], in assay [12] and in assay [14] was “inactive” in each case. Moreover, the Potency entry in assay [15] and in [17] was “inactive” throughout.

Consider `NC[C@H]1O[C@H](O[C@H]2[C@H](O)[C@@H](O[C@H]3O[C@H](CO)[C@@H](O)[C@H](N)[C@H]3O)[C@H](N)C[C@@H]2N)[C@H](N)[C@@H](O)[C@@H]1O`, for which the Potency entry in [1], in assay [2], in assay [3], in assay [4], in [5] and in assay [6] was “inactive” throughout. Further, the Potency entry in assay [7], in assay [8], in [9], in assay [10], in assay [11] and in assay [13] was “inactive” throughout. Besides, the Potency result in assay [14], in [15] and in assay [17] was “inactive” each time.

As to `COC(=O)CCc1ccc(OCC(O)CNC(C)C)cc1` (stereo not given), the Potency result in assay [1], in assay [2], in [3], in assay [4], in assay [5] and in assay [6] was “inactive” in each case. Further, the Potency entry in [7], in assay [8], in assay [9], in assay [10], in assay [11] and in [12] was “inactive” throughout. Besides, the Potency entry in assay [14], in assay [15], in assay [16] and in assay [17] was “inactive” throughout.

Regarding `C[C@]12C=CC(=O)C=C1CC[C@@H]1[C@@H]2[C@@H](O)C[C@@]2(C)[C@H]1CC[C@]2(O)C(=O)CO`, the Potency entry in [1], in [2], in assay [3], in assay [4], in assay [5] and in assay [6] was “inactive” throughout. Besides, the Potency result in assay [7], in assay [8], in assay [9], in assay [11], in assay [12] and in assay [13] was “inactive” each time. Moreover, the Potency result in [14], in assay [15], in [16] and in assay [17] was “inactive” each time.

For the molecule `Nc1ccc(C(=O)O)cc1`, the Potency result in assay [1], in assay [2], in assay [3], in assay [4], in assay [5] and in [6] was “inactive” each time. Further, the Potency entry in [7], in assay [8], in [9], in assay [10], in assay [11] and in assay [12] was “inactive” in each case. In addition, the Potency result in assay [14], in assay [15], in assay [16] and in [17] was “inactive” in each case.

With `COc1cc2c(cc1OC)[C@@H]1CC(=O)[C@@H](CC(C)C)CN1CC2`, the Potency result in assay [1], in assay [2], in assay [3], in [4], in assay [5] and in assay [6] was “inactive” in each case. Also, the Potency entry in [7], in assay [8], in assay [9], in [10], in assay [11] and in assay [12] was “inactive” throughout. Besides, the Potency result in assay [13], in assay [14], in assay [15] and in assay [17] was “inactive” throughout.

For the molecule `Nc1ccn([C@@H]2O[C@H](CO)[C@@H](O)C2(F)F)c(=O)n1`, the Potency in assay [1] was 3160 nM (active); in [2], 11.8 nM (active); in assay [3], 2660 nM (active); in assay [4] it was 473 nM (active); in assay [5], 4.2 nM (active); in [6], 106 nM (active). The Potency in [7] is 4.9 nM (active); in [8], 1190 nM (active); in assay [13] it was 75 nM (active); in assay [16] it was 11000 nM (active). The Potency result in assay [9] and in assay [15] was “inactive” in each case.

On to `NC(CO)(CO)CO`, for which the Potency entry in assay [1], in assay [2], in assay [3], in assay [4], in [5] and in [6] was “inactive” each time. Moreover, the Potency entry in [7], in [8], in assay [9], in assay [10], in assay [11] and in assay [12] was “inactive” in each case. Further, the Potency result in assay [13], in assay [14], in assay [15] and in assay [17] was “inactive” throughout.

Take `Cc1ncc(CSSCc2cnc(C)c(O)c2CO)c(CO)c1O`: the Potency entry in assay [1], in assay [2], in assay [3], in assay [4], in assay [5] and in assay [6] was “inactive” throughout. For the same molecule, the Potency result in assay [7], in assay [9], in assay [10], in [11], in assay [12] and in assay [13] was “inactive” throughout. Moreover, the Potency result in [14], in assay [15] and in [17] was “inactive” each time.

`CCCCS(=O)(=O)N[C@@H](Cc1ccc(OCCCCC2CCNCC2)cc1)C(=O)O`: the Potency entry in assay [1], in [2], in [3], in [4], in assay [5] and in assay [6] was “inactive” each time. The Potency result in assay [7], in [8], in [9], in assay [10], in assay [12] and in assay [13] was “inactive” in each case. Besides, the Potency entry in [14] and in assay [15] was “inactive” throughout.

Take `CCC(C(=O)OCCN(CC)CC)c1ccccc1` (stereo not given): the Potency entry in [1], in assay [2], in assay [3], in assay [4], in assay [5] and in assay [7] was “inactive” throughout. Further, the Potency entry in [8], in assay [9], in assay [10], in [11], in assay [12] and in [13] was “inactive” throughout. Also, the Potency entry in [14], in assay [15], in [16] and in [17] was “inactive” in each case. For the same molecule, in [6], the Potency is 23700 nM (active).

`NC(=O)c1cc[n+](CC2=C(C(=O)[O-])N3C(=O)[C@@H](NC(=O)Cc4cccs4)[C@H]3SC2)cc1`: the Potency result in assay [1], in [2], in [3], in [4], in assay [5] and in assay [6] was “inactive” throughout. Moreover, the Potency entry in [7], in [9], in assay [10], in assay [11], in assay [12] and in assay [14] was “inactive” in each case. Further, the Potency result in assay [15], in [16] and in assay [17] was “inactive” each time.

`CN=C(NC#N)NCCSCc1csc(N=C(N)N)n1`: the Potency result in assay [1], in assay [2], in assay [3], in [4], in assay [5] and in assay [6] was “inactive” throughout. In addition, the Potency entry in [7], in assay [9], in [10], in [11], in assay [12] and in assay [13] was “inactive” throughout. Also, the Potency result in assay [14], in assay [15], in [16] and in assay [17] was “inactive” throughout.
